Screening results: PubChem, National Center for Advancing Translational Sciences (NCATS)
Only some compounds are listed: those with a hit (about 20% of all), similar ones and a draw of the others.
Shiga inhibitor = blocks Shiga toxin action in Vero cells. actives 9.2% (n = 290,000). AID 2315. Vero cells, Shiga toxin protein synthesis inhibition reporter. inhibition, % at 38.7 µM; in the data active means inhibition mostly above about 28%, no sharp cut-off; inactive means mostly below about 43%
HCMV inh = human cytomegalovirus inhibition | HFF cells, HCMV-luciferase reporter, 72 h; hits give low values | activity change, negative = inhibition, % at 57.5 µM | actives 4.5% (n = 410,000); in the data active means activity change below about -60%; inconclusive means no clear call, values can overlap the other calls; inactive means above about -39%
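Two compound doses tested in HFFs infected with HCMV-luciferase, MOI 1 PFU/cell, 72 h at 37C. Lysate luminescence read with OneGlo; data normalized against buffer-only and 10uM Salinomycin inhibitor controls.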
Pf growth 48h = inhibits P. falciparum growth in the first generation, 48 h; Potency, µM (highest dose often 28.7 µM), hits mostly inhibitors; actives 5.9% (n = 310,000); P. falciparum luciferase growth in erythrocytes, 48 h
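A one-generation exposure of luciferase-tagged malaria parasites in RPMI 1640/Albumax erythrocyte culture, 37 C and 5% CO2. Inhibition is inferred from decreased luminescence after adding detection reagent.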
Cycloheximide cs = affects cycloheximide protein synthesis inhibition readout, counter-screen; cell reporter, cycloheximide protein synthesis inhibition counterscreen; max response, %; actives 12% (n = 300,000); in the data active means max response mostly above about 13%, no sharp cut-off; inactive means mostly below about 14%; further: read at 38.3 µM for the half of the compounds with a filed dose
Pf growth 96h = P. falciparum growth inhibition at 96 hour, primary screen for plastid delayed-death inhibitors; P. falciparum luciferase reporter growth, 96 h; Potency, µM (series often up to 28.7 µM), usual class: inhibitors; actives 6.9% (n = 320,000)
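Plates of compound plus infected erythrocytes (2% hematocrit, 0.05% parasitemia final) incubate 96 hours, 37 C, 5% CO2. Detection reagent added; reduced luminescence from the parasites' luciferase reporter flags inhibition.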
Large screens that a line does not name were inactive. Unless noted, the call rests on the fitted dose curve; in most records, active means well fitted inhibition curve with a large enough effect; inconclusive means small, poorly fitted or top-dose-only effect, or another doubt; inactive means no such curve, though single readings can be large or run the other way.

COc1ccc(OC)c2sc(N3CCN(C(=O)CCS(=O)(=O)c4ccc(F)cc4)CC3)nc12	none (no result: Shiga inhibitor, Pf growth 48h, Cycloheximide cs, Pf growth 96h)
CCN(CC(=O)NCc1ccc(F)cc1)C(=O)C1CCN(C(=O)Nc2ccccc2)CC1	Cycloheximide cs 13 (no result: Pf growth 96h)
O=C(CCCOc1ccc(Cl)cc1Cl)NCCc1ccccn1	Shiga inhibitor 39, Cycloheximide cs 31
O=C(Cn1c(-c2ccccc2)noc1=O)NCc1ccccc1	Pf growth 48h inconclusive
CCC(Oc1ccccc1)C(=O)N(CC)CC(=O)NCc1ccc(F)cc1 (configuration not stated)	Pf growth 48h inconclusive (no result: Shiga inhibitor, Cycloheximide cs)
c1ccc(CC(Nc2ccccn2)c2ccccc2)cc1 (configuration not stated)	Pf growth 48h inconclusive, Cycloheximide cs 18, Pf growth 96h 15µM
N#CCCCn1c(-c2ccccc2)noc1=O	Pf growth 96h 3.7µM
COc1ccc(-c2csc(/C(C#N)=C\c3cccc([N+](=O)[O-])c3)n2)cc1	none (no result: HCMV inh)
COC(=O)NNC(=O)COc1ccc2ccccc2c1Br	none
Cc1cc(=O)c2c(O)c3c(O)cc(=O)c4c3c3c(cc(O)c1c23)C(C)(C)C=4O	Pf growth 48h 2.7µM, Pf growth 96h 1.5µM (no result: Shiga inhibitor, HCMV inh, Cycloheximide cs)
N#C/C(=C\C=C\c1ccccc1[N+](=O)[O-])c1nc(-c2ccc3c(c2)OCO3)cs1	none
O=C(c1ccc2c(c1)N(Cc1ccccc1F)C(=O)c1ccccc1S2=O)N1CCCCC1 (configuration not stated)	none (no result: Shiga inhibitor, Pf growth 48h, Cycloheximide cs, Pf growth 96h)
N#C/C(=C/c1ccccc1[N+](=O)[O-])c1nc(C2CC2)cs1	Cycloheximide cs 25
CCCN(CC(=O)Nc1ccccc1C)C(=O)c1ccc(COc2ccccc2)cc1	Shiga inhibitor 85, Pf growth 48h inconclusive, Cycloheximide cs 30
N#C/C(=C\c1ccccc1[N+](=O)[O-])c1nc(C2CC2)cs1	Shiga inhibitor 58, Cycloheximide cs 57
COc1ccc(CN2CC(=O)N(c3ccccc3OC)C2=S)cc1OC	none (no result: Pf growth 48h)
COc1ccc(OC)c(CN2CCC(C(=O)N(C)CCc3ccc(OC)c(OC)c3)CC2)c1	Pf growth 48h inconclusive, Pf growth 96h inconclusive
CC(=O)N1c2ccc3ccccc3c2C2C=CCC2C1c1ccc(Br)cc1 (configuration not stated)	Pf growth 48h 5.9µM (no result: HCMV inh)
O=C(CN(Cc1ccccc1F)S(=O)(=O)c1ccc(Cl)cc1)NCCC1=CCCCC1	Pf growth 48h inconclusive, Pf growth 96h 12µM
NC(=S)NN=CCn1cc([N+](=O)[O-])c(=O)[nH]c1=O	none (no result: Shiga inhibitor, Pf growth 48h, Cycloheximide cs, Pf growth 96h)
CC(=O)c1cccc(NC(=O)c2c(C)nn(-c3ccc(F)cc3)c2-n2cccc2)c1	none (no result: Shiga inhibitor, Pf growth 48h, Cycloheximide cs, Pf growth 96h)
Cc1ccc(CCNC(=O)CCc2cn(Cc3ccccc3C)c3ccccc23)cc1	none (no result: Shiga inhibitor, Pf growth 48h, Cycloheximide cs, Pf growth 96h)
CC(=O)N1c2ccc(Cl)cc2C2C=CCC2C1c1cccc2ccccc12 (configuration not stated)	Pf growth 48h 13µM (no result: HCMV inh)
CCOc1ccc(CCNC(=O)CSc2nnnn2-c2ccccc2Cl)cc1OCC	none (no result: Shiga inhibitor, Pf growth 48h, Cycloheximide cs, Pf growth 96h)
Cc1cccc(N2C(=O)/C(=C/c3ccc(N4CCN(C)CC4)o3)C(=O)NC2=S)c1C	HCMV inh -64, Pf growth 48h inconclusive
O=C(CCSc1ccc(Cl)cc1)NCc1ccccn1	Cycloheximide cs 13
CCOC(=O)CNS(=O)(=O)c1ccc(S(=O)(=O)NC2CC2)cc1	Pf growth 96h inconclusive (no result: Shiga inhibitor)
Cc1ccc(C(=O)NC2CCCCCC2)cc1N1CCCC1=O	Cycloheximide cs 23, Pf growth 96h inconclusive
N#C/C(=C\c1ccc([N+](=O)[O-])cc1)c1nc(C2CC2)cs1	Cycloheximide cs 21
O=C(NCc1cccs1)c1cccc(N2CCCC2=O)c1	none
COc1cc2cnc(-c3ccccc3)c(-c3cc(OC)c(OC)c(OC)c3)c2cc1OC	Pf growth 48h 10µM, Pf growth 96h 3.7µM (no result: Shiga inhibitor, Cycloheximide cs)
CC(C)(C)C(=O)NNC(=O)COc1ccc2ccccc2c1Br	Pf growth 96h 2.3µM
Cc1cc(OCCCC(=O)NCCc2nnc3ccccn23)ccc1Cl	none (no result: Shiga inhibitor, Pf growth 48h, Cycloheximide cs, Pf growth 96h)
COc1cc2cnc(-c3ccccc3)c(-c3ccc([N+](=O)[O-])cc3)c2cc1OC	Pf growth 96h inconclusive (no result: Shiga inhibitor, Cycloheximide cs)
CCN(CC(=O)NCc1ccc(F)cc1)C(=O)c1ccc(COc2ccccc2)cc1	Shiga inhibitor 99, Cycloheximide cs 52
Cc1cc(C)nc(NN2C(=O)C=CC2=O)n1	none (no result: HCMV inh, Pf growth 48h)
CCc1ccccc1N1C(=O)/C(=C/c2ccc(N3CCN(C)CC3)o2)C(=O)NC1=S	HCMV inh inconclusive, Pf growth 48h inconclusive, Pf growth 96h inconclusive
C[C@@H](NC(=O)c1ncn2c1c(=O)[nH]c1ccc(Br)cc12)c1ccccc1	HCMV inh -100 (no result: Shiga inhibitor, Pf growth 48h, Cycloheximide cs, Pf growth 96h)
O=c1onc(-c2ccc(Cl)cc2)n1Cc1ccc(F)cc1	none
O=C(COc1ccc2ccccc2c1Br)NCc1ccccn1	Shiga inhibitor 57, Cycloheximide cs 23
Cc1ccc(C(=O)O)cc1N1CCCC1=O	Pf growth 96h inconclusive
O=C(NC1CCCCCC1)c1cccc(N2CCCC2=O)c1	Shiga inhibitor 33, Cycloheximide cs 46
O=C(NCc1ccccc1CN1CCCC1)c1cccc(N2CCCC2=O)c1	Pf growth 48h inconclusive, Pf growth 96h 4.1µM (no result: Shiga inhibitor, Cycloheximide cs)
COc1ccc(N(CC(=O)NCCc2ccccc2)C(=O)c2csnn2)cc1OC	none
Cc1cccc(-c2nc(CN3CCCC(C(=O)N4CCN(c5cc(Cl)ccc5C)CC4)C3)c(C)o2)c1 (configuration not stated)	none (no result: Shiga inhibitor, Pf growth 48h, Cycloheximide cs, Pf growth 96h)
O=C(CCC(=O)N1CCN(c2ccccn2)CC1)Nc1nnc(C(F)(F)F)s1	Pf growth 96h inconclusive
O=c1onc(-c2ccccc2)n1Cc1ccc([N+](=O)[O-])cc1	HCMV inh -75 (no result: Shiga inhibitor, Pf growth 48h, Cycloheximide cs, Pf growth 96h)
O=C(CCCOc1ccc(Cl)cc1Cl)NCCc1nnc2ccccn12	Shiga inhibitor 19, Pf growth 96h inconclusive
COP(=O)(OC)C(Nc1ccccn1)c1ccccc1 (configuration not stated)	HCMV inh inconclusive, Pf growth 96h inconclusive
C=CCn1nnc2sc3c(c2c1=O)CCC(C)C3 (configuration not stated)	Shiga inhibitor 49, Cycloheximide cs 29 (no result: Pf growth 48h)
O=C(COc1ccc(Br)cc1)NCc1ccccn1	none (no result: Pf growth 48h)
NNC(=O)c1[nH]c2ccccc2c1-c1ccccc1	HCMV inh -95, Pf growth 48h inconclusive, Pf growth 96h inconclusive
CSc1nc2sc3c(c2c(=O)n1C)CCC(C)C3 (configuration not stated)	Cycloheximide cs 22
Cc1ccc(S(=O)(=O)N(CC(=O)NCCC2=CCCCC2)Cc2ccccc2F)cc1	Pf growth 48h inconclusive, Pf growth 96h 12µM
C=CCn1c(SCCOc2ccc(OC)cc2)nnc1C(CO)NC(=O)c1ccc(OC)cc1 (configuration not stated)	Pf growth 96h inconclusive (no result: Pf growth 48h)
CCCN(CC(=O)Nc1ccccc1C)C(=O)c1ccc(-c2ccccc2)cc1	Pf growth 96h inconclusive
COC(=O)c1c(NC(=O)CCCOc2ccc(C)cc2)sc2c1C(C(=O)OC)CC2 (configuration not stated)	none (no result: Pf growth 48h, Pf growth 96h)
O=C(CN(Cc1ccccc1)S(=O)(=O)c1ccc(F)cc1)NCCC1=CCCCC1	Pf growth 48h inconclusive
COc1ccc(Cl)cc1N1C(=O)CN(Cc2cc(OC)c(OC)c(OC)c2)C1=S	Pf growth 48h 3.3µM
